This is a sample that favours compounds with a hit; in the whole collection about 2.3% have one here.
WRN inhibitor = qHTS for Inhibitors of WRN Helicase. Potency, µM (doses to about 114 µM), for the others: top-dose activity change, negative = inhibition, usual class: inhibitors. WRN helicase unwinding, fluorescent forked duplex, kinetic. AID 651768, 2012. 360,000 tested, 0.46% active. Bifunctional 3'-5' exonuclease/ATP-dependent helicase WRN (Homo sapiens), Q14191; also: % is scaled to controls: 0 for no effect and ±100 for the full control effect; nearly all actives have a fitted effect of over 55% in size
Target sequence (Q14191 whole entry, looked up): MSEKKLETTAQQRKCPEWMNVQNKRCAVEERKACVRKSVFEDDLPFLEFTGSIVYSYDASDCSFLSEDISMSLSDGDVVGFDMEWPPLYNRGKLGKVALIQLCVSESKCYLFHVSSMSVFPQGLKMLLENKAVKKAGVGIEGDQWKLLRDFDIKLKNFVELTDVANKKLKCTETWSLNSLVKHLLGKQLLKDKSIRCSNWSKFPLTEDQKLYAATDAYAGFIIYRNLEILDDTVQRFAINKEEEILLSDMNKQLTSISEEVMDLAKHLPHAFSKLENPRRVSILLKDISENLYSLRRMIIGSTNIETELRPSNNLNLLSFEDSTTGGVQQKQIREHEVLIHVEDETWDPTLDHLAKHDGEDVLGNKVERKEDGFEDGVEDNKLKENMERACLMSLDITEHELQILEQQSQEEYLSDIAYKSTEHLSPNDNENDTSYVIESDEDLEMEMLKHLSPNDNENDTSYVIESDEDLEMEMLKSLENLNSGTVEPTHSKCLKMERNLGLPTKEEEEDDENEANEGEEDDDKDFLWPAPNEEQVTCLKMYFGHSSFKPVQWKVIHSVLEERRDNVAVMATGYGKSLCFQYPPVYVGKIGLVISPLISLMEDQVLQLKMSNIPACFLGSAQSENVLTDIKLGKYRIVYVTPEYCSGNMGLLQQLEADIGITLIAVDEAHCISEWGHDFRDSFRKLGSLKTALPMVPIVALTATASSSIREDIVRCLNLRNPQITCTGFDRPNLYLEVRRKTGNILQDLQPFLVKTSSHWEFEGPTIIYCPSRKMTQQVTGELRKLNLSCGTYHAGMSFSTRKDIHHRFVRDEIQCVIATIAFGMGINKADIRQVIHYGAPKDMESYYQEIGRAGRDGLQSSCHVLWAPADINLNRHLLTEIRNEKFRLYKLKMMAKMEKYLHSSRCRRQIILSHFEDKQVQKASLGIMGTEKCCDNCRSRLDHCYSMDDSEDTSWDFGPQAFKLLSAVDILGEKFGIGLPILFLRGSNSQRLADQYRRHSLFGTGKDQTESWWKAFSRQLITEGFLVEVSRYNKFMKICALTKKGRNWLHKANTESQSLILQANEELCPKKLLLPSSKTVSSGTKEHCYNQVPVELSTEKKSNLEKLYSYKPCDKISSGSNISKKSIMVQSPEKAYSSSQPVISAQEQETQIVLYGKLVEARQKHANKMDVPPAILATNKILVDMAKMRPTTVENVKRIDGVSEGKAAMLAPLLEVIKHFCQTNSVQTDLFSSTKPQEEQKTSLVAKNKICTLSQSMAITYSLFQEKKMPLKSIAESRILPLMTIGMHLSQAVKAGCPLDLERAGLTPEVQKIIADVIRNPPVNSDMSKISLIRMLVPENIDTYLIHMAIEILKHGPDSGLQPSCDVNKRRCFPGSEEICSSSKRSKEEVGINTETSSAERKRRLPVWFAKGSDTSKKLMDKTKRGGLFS
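Enzyme (20 nM final) and test compound sit together 15 min at room temperature before substrate addition. Substrate is a single-forked duplex oligonucleotide (100 nM) labelled with fluorophore and quencher, with 2 mM ATP; helicase unwinding raises red fluorescence, read kinetically.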
Pol beta inh = qHTS Assay for Inhibitors of DNA Polymerase Beta; P06746; Pol beta primer extension/strand displacement, fluorescence kinetic; Potency, µM (titrated, usually from 114 µM), without a hit: top-dose activity change, negative = inhibition, most hits filed as inhibitors; 340,000 tested, 1.3% active; AID 485314, 2010; also: % is scaled to controls: 0 for no effect and ±100 for the full control effect
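Preincubation: enzyme (10 nM) with compound, 15 min, RT. Reaction: substrate added to 50 nM final. Reads: 0 and 10 min. Analysis: normalized, Hill fit.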
Pol kappa inh = qHTS for Inhibitors of Polymerase Kappa | Potency, µM (series often up to 107 µM), for inactives: top-dose activity, negative = inhibition, most hits filed as inhibitors | 400,000 tested, 0.53% active | AID 588579, 2011 | purified Pol kappa, fluorescent DNA synthesis assay, 10 min | DNA polymerase kappa (Homo sapiens), Q9UBT6; also: % is scaled to controls: 0 for no effect and ±100 for the full control effect
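Kinetic fluorescence screen: compound preincubated 15 min RT with 10 nM enzyme; 50 nM substrate (final) initiates; reads at 0/10 min.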
POLH inh = qHTS for Inhibitors of Polymerase Eta; DNA polymerase eta (Homo sapiens), Q9Y253; recombinant Pol eta, fluorescent DNA replication assay; Potency, µM (top dose mostly 114 µM), for inactives: at the top dose activity change, negative = inhibition, usual class: inhibitors; 390,000 tested, 1.2% active; also: % is scaled to controls: 0 for no effect and ±100 for the full control effect
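Fluorescent replication assay: 50 nM final substrate added after a 15 min room-temperature compound preincubation with 10 nM enzyme. Signal taken at 0 min and again at 10 min.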
Pol iota inh = qHTS for Inhibitors of Polymerase Iota; DNA polymerase iota (Homo sapiens), Q9UNA4; Pol iota fluorescent replication assay, 10 min; Potency, µM (top dose mostly 115 µM), for the others: at the highest dose activity, negative = inhibition, usual class: inhibitors; 390,000 tested, 1% active
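Fluorescent replication assay read twice, at 0 min and 10 min after adding 50 nM (final) substrate. Enzyme (10 nM) and compounds were first incubated 15 min at room temperature; enzyme-free buffer wells were negative controls.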
TbPGK inh = qHTS for inhibitors of Phosphogylcerate Kinase: Hit Validation Screen; shares compounds with Pol kappa inh; TbPGK coupled GAPDH assay, Kinase-Glo luminescence; Potency, µM (series often up to 57.5 µM), without a hit: at the top dose activity change, negative = inhibition, usual class: inhibitors; 500 tested, 79% active; also: % is scaled to controls: 0 for no effect and ±100 for the full control effect; nearly all actives have a fitted effect of over 65% in size
POLI cherry-pick = qHTS for Inhibitors of Polymerase Iota: Confirmatory Assay for Cherry-picked Compounds; Potency, µM, hits mostly inhibitors; 1,500 tested, 77% active; Pol iota primer extension, TAMRA/BHQ fluorescence; AID 720496, 2013; shares compounds with Pol kappa inh
* marks the source's active call; other numbers are inactive results; u = inconclusive; x = not tested or not shown; [ ] = another dose, or the depositor's remark. Calls follow the shape of the dose curve; as a rule, active = well fitted curve in the direction sought with a large enough effect; inconclusive = small, poorly fitted or top-dose-only effect, or another doubt; inactive = no such curve, though single readings can be large; an effect the other way counts as inactive or inconclusive. Potency is read from the fitted curve at half-maximal effect.

SMILES	WRN inhibitor	Pol beta inh	Pol kappa inh	POLH inh	Pol iota inh	POLI cherry-pick	others
O=C(COC(=O)c1cc2c(s1)CCCC2)Nc1ccc(Cl)cn1	0.3%	-25.4%	6.9%	-2.2%	21.1%	x
NC(=S)N/N=C/c1cccc(O)c1O	-10.4%	-1.7%	u	-8.5%	79.4µM*	67*
O=C(NCCc1nc2ccccc2n1CCCOc1ccc2ccccc2c1)C1CCCCC1	x	x	-13.5%	x	-24.1%	x
C=CCN1CCCC1CNC(=O)c1cc(S(N)(=O)=O)cc(OC)c1OC (centres undefined)	x	x	2.8%[19.4 µM]	x	x	x
COc1ccc(-n2nnc3c(=O)n(CC(=O)Nc4ccc5c(c4)OCCO5)cnc32)cc1OC	-9.1%[11.6 µM]	u	-0.9%	25.1µM*	18.3%	67*
CCc1cnc2c(c1SCC(=O)NCc1ccc(F)cc1)c(=O)n(C)c(=O)n2C	x	1.9%	-9.5%[60.1 µM]	-18.9%	4.3%	x
c1ccc(-c2noc(-c3ccc4c(c3)OCO4)n2)nc1	-5.1%	u	-3.9%	-4.7%	5.8%	x	TbPGK inh=5.8µM*
COc1ccccc1CNC(=O)C1CCN(S(=O)(=O)c2c(C)noc2/C=C/c2c(C)cc(C)cc2C)CC1	x	-0.3%	-1.9%[60.1 µM]	-27.5%	43.8%	x
CC(N)COC(=O)C(CCCCN)NC(=O)Cc1c(-c2ccc3ccccc3c2)[nH]c2c1ccc1ccccc12 (centres undefined)	x	x	-12.1%[12 µM]	x	x	x
O=C(O)C1Nc2c(O)cccc2C2C=CCC12 (centres undefined)	11.2µM*	1.58µM*	10µM*	1.26µM*	u	x	TbPGK inh=3.26µM*
O=C(N/N=C/c1c(O)ccc2ccccc12)c1ccc(Br)o1	u	12.6µM*	-0.3%	u	100.7%	x	TbPGK inh=18.3µM*
CNC(=O)c1c(N)sc2c1CCCCC2	x	8.6%	x	x	x	x
CCCCCCC(O)C/C=C/CCCCCCCC(=O)O (centres undefined)	x	x	-10.6%[19.4 µM]	x	x	x
CN1/C(=C/C=C/c2n(C)c3cc([N+](=O)[O-])c([N+](=O)[O-])cc3[n+]2C)C(C)(C)c2ccccc21	u	x	x	u	x	x	TbPGK inh=u
O=C(CCN1C(=O)/C(=C/c2ccc3c(c2)OCO3)SC1=S)Nc1ccc(C(=O)O)cc1	-12.2%[11.6 µM]	u	-23.2%	u	u	75.2*
CCOc1ccc(/C=C2\SC(=S)N(CCC(=O)Nc3cccc(C(=O)O)c3)C2=O)cc1	-15.6%[57.1 µM]	-2.8%	-13.3%	44.7µM*	u	75.2*
CC(=O)c1ccc(-c2ccc(/C=C(/Sc3n[nH]c(C)n3)C(=O)O)o2)cc1	-10.6%	u	u	39.8µM*	u	47.4*
O=C(c1cnc(N2CCOCC2)c2ccccc12)N1CCN(c2ccc(F)cc2)CC1	x	19.7%	-2.7%[60.1 µM]	-4.3%	8.5%	x
CCC(C(=O)O)C1OC(C(C)C(O)C(C)C(=O)C(CC)C2OC3(C=CC(O)C4(CCC(C)(C5CCC(O)(CC)C(C)O5)O4)O3)C(C)CC2C)C(C)CC1C (centres undefined)	x	x	-1.7%[19.4 µM]	x	x	x
O=[N+]([O-])c1ccc2nc(SCc3cn4cc(Cl)ccc4n3)[nH]c2c1	u	5.62µM*	-28.5%	50.1µM*	28.2µM*	u
CCOC(=O)c1cnc2nc(NCc3cccc(Br)c3)[nH]n2c1=O	x	7.4%	11.5%	-11.6%	31.5%	x
C=C1C=C(C)n2ncc(C(=O)Nc3ccc(NC(C)=O)c(Cl)c3)c2N1	x	x	9.2%	x	-6.8%	x
CCCCCCCCCCCCOCCOCCOCCOCCOCCOCCOCCOCCOCCO	x	x	-1.7%[19.4 µM]	x	x	x
O=C1/C(=C\c2cccs2)CCC/C1=C/c1cccs1	x	x	-19.1%[19.4 µM]	x	x	x
